Article PMC5540273 (PLoS ONE, 2017)

Legend:
Details in all cases: concentration: 1 μM, replicates: in singlicate; n = 1
[1] = test system: T1, PIP5K2C
T1 construct: gene PIP4K2C

[2] = test system: T2, PKAC-alpha
T2 construct: gene PRKACA

[3] = test system: T3, PKAC-beta
T3 construct: gene PRKACB

[4] = test system: PKMYT1
[5] = test system: PKN1
[6] = test system: PKN2
[7] = test system: PLK1
[8] = test system: PLK2
[9] = test system: PLK3
[10] = test system: PLK4
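Note: KINOMEscan kinase panel screen.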

| SMILES | %Inh [1] | %Inh [2] | %Inh [3] | %Inh [4] | %Inh [5] | %Inh [6] | %Inh [7] | %Inh [8] | %Inh [9] | %Inh [10] |
| --- | --- | --- | --- | --- | --- | --- | --- | --- | --- | --- |
| O=C(Nc1ccccc1F)NC1CCN(c2ccnc(Nc3ccc(F)cc3)n2)C1 (stereo not shown) [GSK1379722] | 18% | 0% | 0% | 4% | 0% | 0% | 0% | 0% | 0% | 0% |
| Nc1nc(-c2ccccn2)c(-c2ccnc3ccccc23)s1 [GW548057] | 57% | 0% | 4% | 0% | 0% | 9% | 0% | 0% | 0% | 14% |
| CNc1nccc(-c2c(-c3ccc(F)cc3)ncn2C2CCN(C)CC2)n1 [SB-222903] | 90% | 1% | 17% | 0% | 0% | 0% | 0% | 0% | 4% | 0% |
| Nc1nccc2scc(-c3ccc4c(c3)CCN4C(=O)Cc3cc(F)ccc3F)c12 [GSK2587663] | 13% | 0% | 12% | 1% | 0% | 0% | 0% | 0% | 0% | 0% |
| O=C(c1ccc(-c2cc(-c3c[nH]nc3-c3ccccn3)ccn2)cc1)N1CCCC1 [GW792479] | 97% | 0% | 22% | 0% | 0% | 0% | 0% | 0% | 12% | 0% |
| COC(=O)c1c(-c2ccccc2)c2cc(Cl)ccc2c(=O)n1Cc1ccc(S(C)(=O)=O)cc1 | 0% | 5% | 0% | 1% | 0% | 0% | 0% | 6% | 9% | 26% |
| C[C@@H]1CCN(C(=O)CO)C[C@@H]1N(C)c1ncnc2[nH]ccc12 | 0% | 0% | 93.7% | 100% | 20% | 21% | 0% | 0% | 12% | 3% |
| O=c1cc(N2CCOCC2)nc2n(Cc3cccc(Cl)c3)ccn12 [GSK2296823] | 0% | 0% | 0% | 11% | 34% | 0% | 5% | 0% | 0% | 0% |
| Nc1n[nH]c2nnc(-c3ccccc3)cc12 [SB-517389] | 7% | 0% | 0% | 0% | 7% | 0% | 0% | 35% | 33% | 9% |
| Fc1cccc(COc2ccc(Nc3ncnc4cc[nH]c34)cc2Cl)c1 | 5% | 25% | 1% | 10% | 0% | 0% | 23% | 23% | 23% | 27% |
| FC(F)(F)c1ccc(-c2nn3ncccc3c2-c2ccnc(Nc3cccc(C(F)(F)F)c3)n2)cc1 [GW828205] | 3% | 0% | 24% | 15% | 0% | 0% | 0% | 0% | 18% | 0% |
| Cl.c1ccc(Cn2ncc3cc(Nc4ncnc5ccccc45)ccc32)cc1 [GW273749] | 0% | 0% | 0% | 0% | 13% | 0% | 2% | 0% | 2% | 0% |
| Cc1cccc(-c2nc(Nc3ccc4[nH]nnc4c3)c3ccccc3n2)n1 [GW867587] | 0% | 0% | 0% | 0% | 0% | 0% | 0% | 0% | 0% | 0% |
| O=C(Nc1n[nH]c2nc(-c3ccco3)c(Br)cc12)c1ccc(CN2CCCC2)cc1.O=C(O)[C@H](O)[C@@H](O)C(=O)O [SB-742352] | 0% | 0% | 0% | 0% | 0% | 21% | 0% | 0% | 0% | 3% |
| Nc1nc(-c2ccc3c(N)n[nH]c3c2)cc(N2CCC[C@@H](C(=O)Nc3ccccc3)C2)n1.O=C(O)C(F)(F)F.O=C(O)C(F)(F)F [GSK2288359] | 31% | 14% | 22% | 0% | 17% | 0% | 3% | 0% | 3% | 16% |
| O=C(Nc1ccccc1)Nc1ccc(Oc2ccc3nccn3n2)cc1 | 25% | 0% | 55% | 8% | 6% | 4% | 3% | 0% | 15% | 0% |
| CS(=O)(=O)CCNCc1ccc(-c2ccc3ncnc(Nc4ccc(OCc5ccccc5)c(Cl)c4)c3c2)o1.Cl [GW574783] | 29% | 4% | 16% | 0% | 12% | 8% | 6% | 0% | 0% | 0% |

| SMILES | %Inh [1] | %Inh [2] | %Inh [3] | %Inh [4] | %Inh [5] | %Inh [6] | %Inh [7] | %Inh [8] | %Inh [9] | %Inh [10] |
| --- | --- | --- | --- | --- | --- | --- | --- | --- | --- | --- |
| COc1ccc(NC(=O)c2ccc(-c3cc(-c4nnc(C)o4)ccc3C)cc2)cc1 [GW595885] | 4% | 0% | 13% | 0% | 0% | 0% | 0% | 0% | 0% | 0% |
| O=C(NCCCN1CCCC1=O)c1cnc(NCc2cc(Cl)ccc2Cl)nc1NC1CCNCC1 | 2% | 0% | 0% | 0% | 20% | 11% | 0% | 0% | 0% | 5% |
| Cc1ccc(C)c(NC(=O)NCCNc2ccnc(Nc3ccc(F)cc3)n2)c1 [GSK1379878] | 25% | 0% | 0% | 0% | 0% | 0% | 4% | 0% | 0% | 0% |
| CCc1nc(-c2cccc(N(C)S(=O)(=O)c3ccccc3)c2)c(-c2ccnc(Nc3ccc(N4CCN(C(C)=O)CC4)nc3)n2)s1 [GSK1645895] | 63% | 0% | 0% | 1% | 34% | 0% | 7% | 0% | 0% | 8% |
| FC(F)(F)c1cc(Nc2nccc(-c3c(-c4ccc(Cl)cc4)nn4ncccc34)n2)ccc1Cl [GW829351] | 0% | 0% | 0% | 0% | 0% | 0% | 0% | 0% | 3% | 7% |
| Clc1cc(Nc2ncnc3cc[nH]c23)ccc1OCc1ccccn1 | 8% | 23% | 0% | 0% | 23% | 0% | 2% | 23% | 25% | 34% |
| COc1ccc(Nc2nccc(N3CCC(NC(=O)Nc4ccc5c(c4)OCO5)C3)n2)cc1 (stereo not shown) [GSK1379745] | 44% | 5% | 5% | 0% | 38% | 0% | 8% | 0% | 0% | 0% |
| Cc1ccc(O)cc1Nc1cc(C(F)(F)F)nc2ccc(-c3ccncc3)cc12 [GW630823] | 0% | 10% | 0% | 9% | 0% | 0% | 0% | 1% | 0% | 0% |
| Fc1cccc(COc2ccc(Nc3ncnc4nn5ccccc5c34)cc2Cl)c1 [GW689066] | 32% | 0% | 8% | 0% | 0% | 0% | 0% | 0% | 0% | 0% |
| Clc1cccc(-c2nc(Nc3ccncc3)c3ccccc3n2)c1 [GW873004] | 49% | 2% | 60% | 0% | 0% | 20% | 17% | 0% | 0% | 0% |
| CN1CCC(n2cnc(-c3ccc(F)cc3)c2-c2ccnc(NC3CCNCC3)n2)CC1 [SB-229482] | 95.2% | 0% | 13% | 0% | 0% | 25% | 11% | 0% | 0% | 20% |
| Oc1ccc2ncnc(Nc3ccc(OCc4ccccc4)cc3)c2c1 [GI262866] | 40% | 0% | 0% | 5% | 1% | 0% | 0% | 0% | 0% | 0% |
| Cc1cc(N2CCC(NS(=O)(=O)c3ccc(F)cc3)CC2)nc(Nc2cccc(C#N)c2)n1.O=C(O)C(F)(F)F [GSK1653537] | 4% | 3% | 0% | 0% | 23% | 0% | 5% | 0% | 0% | 0% |
| CC(C)(C)OC(=O)NC1CCCN(c2cc(-c3ccc4c(N)n[nH]c4c3)nc(N)n2)C1 (stereo not shown) [GSK2286096] | 0% | 0% | 0% | 0% | 0% | 0% | 16% | 0% | 0% | 10% |
| COc1cc2c(Nc3cccc(NC(=O)c4ccccc4)c3)ncnc2cc1OCCCN1CCOCC1 [GSK223810] | 0% | 100% | 0% | 7% | 8% | 0% | 0% | 3% | 0% | 17% |
| Cn1ccc2ncnc(Oc3ccc(NC(=O)Nc4cccnc4)c(Cl)c3)c21 | 0% | 7% | 0% | 0% | 0% | 0% | 0% | 5% | 11% | 11% |
| COc1cc2ncnc(Nc3ccc(OCc4ccccc4Br)c(Cl)c3)c2cc1OC.Cl [GI261590] | 41% | 0% | 0% | 3% | 100% | 0% | 3% | 0% | 0% | 0% |
